Experimental data published in PubChem BioAssay (NCI).
This is part of a sample that, as a whole, favours compounds with a hit. Of some 83,000 tested, about 20% had one in any assay.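 Single-dose data. Exposure time 48 hours. Values below 10 considered active.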 The source made the active and inactive calls.

Each compound was assayed on OVCAR-4 ovarian (assay: NCI-60 one-dose screen, 48 h (100 = growth as untreated, 0 = no growth, -100 = all killed)). Conditions: 10 µM unless noted.
In the case of `O=C(NCCCN1CCOCC1)c1cccc(N2C(=O)/C(=C/c3ccc(F)cc3)SC2=S)c1`, the growth is reported as 93.8% (inactive).
In the case of `CC(C)NC1CCC(Nc2ccnc3cc(Cl)ccc23)CC1` (stereo not drawn), the growth is reported as 79.5% (inactive).
With `Fc1ccc(-c2nn(-c3ccccc3)cc2-c2nc3ccccc3o2)cc1` the growth was 78.1% (inactive).
For `COc1ccc(C/C(C)=C(/c2ccc(OCCN3CCCCC3)cc2)c2ccc(OC(=O)NCc3ccccc3)cc2)cc1`, the growth was -91.4% (active).
For `Cn1cc(-c2nonc2-c2c[nH]c3ccc(Br)cc23)c2cc(Br)ccc21`, the growth was -2.18% (active).
With `Cn1c(=O)c2c(nc(NC3=NS(=O)(=O)c4ccccc43)n2CC(=O)N2CCc3ccccc32)n(C)c1=O` the growth was 107% (inactive).
In the case of `Clc1ccc(Nc2nnc(COc3ccccc3)c3ccccc23)cc1`, the growth is reported as 18.1% (inactive).
In the case of `O=[N+]([O-])c1ccc(S(=O)(=O)N2CCN(C3=NS(=O)(=O)c4ccccc4N3c3ccccc3)CC2)cc1`, the growth is reported as 99.8% (inactive).
With `CCNC(=O)c1[nH]cc(-c2ccccc2)c1-c1cc(OC)c2c(c1OC)OCO2` the growth was 98.6% (inactive).
With `COCCn1c(-c2csc(-c3cn(C)c4ccc(OC)cc34)n2)cc2cccnc21` the growth was 55.9% (inactive).
`S=C(Nc1ccc(-c2nc(N3CCOCC3)c3cccn3n2)cc1)Nc1cccnc1` was tested, and the growth was 43.2% (inactive).
For `COc1cc(CNC(=O)CCCC/C=C/C(C)C)ccc1OCc1nnc(Nc2ccc([N+](=O)[O-])cc2)o1`, the growth was 11.3% (inactive).
`N#CC1=C(c2ccc(Cl)cc2)Nc2c(c(-c3ccc(Cl)cc3)nn2-c2ccccc2)C12C(=O)Nc1ccc(Cl)cc12` (stereo not drawn) was tested, and the growth was 41.8% (inactive).
With `CCOC(=O)/C=C1\S/C(=N\Nc2cc(=O)[nH]c3ccc(Cl)cc23)N(c2ccccc2)C1=O` the growth was 76.2% (inactive).
`COc1cccc(NC(=O)Cn2cc(CN3CCN(c4ccnc5cc(Cl)ccc45)CC3)nn2)c1` was tested, and the growth was 85.9% (inactive).
With `COc1cc(N2C(=O)[C@H](O)C2c2ccc(SC)cc2)cc(OC)c1OC` (stereo partly drawn) the growth was 56.5% (inactive).
In the case of `CSc1nnc(-c2cnn3c2NC(c2ccccc2)C3)n1-c1ccc(C(F)(F)F)cc1` (stereo not drawn), the growth is reported as 59.1% (inactive).
For `N=C(N)c1ccc(-c2ccc(-c3ccc(F)cc3)o2)o1`, the growth was 62% (inactive).
`CC1=NN(c2nc(SCC(=O)Nc3nc4ccc(C)cc4s3)nc(-c3ccccc3)c2C#N)C(=O)C1` was tested, and the growth was 101% (inactive).
With `C/C(Nc1ccc(Cl)c(Cl)c1)=C1\CCOC1=O` the growth was 72.4% (inactive).
For `N#Cc1cccc(-c2c(-c3ccc4ccccc4c3)oc3ccccc3c2=O)c1`, the growth was 68.1% (inactive).
With `CC(C)N1CCN(Cc2ccc3c(NNC(=O)c4ccccc4)nc4cc(F)ccc4n23)CC1` the growth was 21.2% (inactive).
With `O=S(=O)(NCCCNc1nccc(-c2c(-c3ccc(F)c(O)c3)nc3occn23)n1)c1ccccc1` the growth was 104% (inactive).
With `O=C1NCCC12CCN(c1c(Cl)cncc1-c1ccc(O)cc1)CC2` the growth was 105% (inactive).
`Cc1cccnc1NC(=S)Nc1ncccc1C` was tested, and the growth was 134% (inactive).
For `COc1ccc2c3c([nH]c2c1)C(=O)c1nc(C)ccc1C3=O`, the growth was 25.7% (inactive).
With `CC1Cc2c(Cl)ncnc2N(C)c2ccc(F)cc21` (stereo not drawn) the growth was 95.4% (inactive).
`O=C1c2cc(Cl)ccc2S(=O)(=O)c2c(NCCCNCCO)nc3ccccc3c21` was tested, and the growth was -32.2% (active).
For `O=C(c1ccc(Cl)cc1)N1CCN(c2ccnc3cc(Cl)ccc23)CC1`, the growth was 70.7% (inactive).
With `Cc1nnc(NC(=O)c2nc(S(=O)(=O)Cc3ccc(F)cc3)ncc2Cl)s1` the growth was 101% (inactive).
For `COc1ccc2[nH]cc(-c3nc(-c4cn(C)c5c(Cl)nccc45)cs3)c2c1`, the growth was 68.8% (inactive).
For `COc1ccc(/C(C)=C(/c2ccc(OCCCN(C)C)cc2)c2ccc(OC(=O)Cc3ccccc3)cc2)cc1`, the growth was 87.9% (inactive).
`CCOc1nc(-c2ccccc2)cc2c(O)c(C(=O)NN)[nH]c(=O)c12` was tested, and the growth was 100% (inactive).
With `Cn1c(=O)c2[nH]c(N/N=C/c3ccccc3Br)nc2n(C)c1=O` the growth was 117% (inactive).
For `Clc1ccc(Sc2cnc(-c3ccccc3)o2)cc1`, the growth was 95.8% (inactive).
For `O=C(Nc1nn(-c2ccc(Cl)cc2Cl)nc1-c1ccccc1)c1ccccc1`, the growth was 106% (inactive).
`Cc1ccc(/C=N/Nc2nc(Nc3ccccc3)nc(-n3nc(C)cc3C)n2)cc1` was tested, and the growth was 27.6% (inactive).
With `O=C(Nc1cc(Cl)ccc1O)c1ccc(Nc2ccnc(C(F)(F)F)c2)cc1` the growth was 43.3% (inactive).
For `CC(C)(C)c1cc(-c2nc3ccc(N4CCN(S(C)(=O)=O)CC4)cc3[nH]2)cc(C(C)(C)C)c1O`, the growth was 88.6% (inactive).

These compounds were tested on SK-OV-3 ovarian in the same assay as above. Conditions: 10 µM unless noted.
With `O=C(NCCCN1CCOCC1)c1cccc(N2C(=O)/C(=C/c3ccc(F)cc3)SC2=S)c1` the growth was 108% (inactive).
`CC(C)NC1CCC(Nc2ccnc3cc(Cl)ccc23)CC1` (stereo not drawn) was tested, and the growth was 93% (inactive).
With `Fc1ccc(-c2nn(-c3ccccc3)cc2-c2nc3ccccc3o2)cc1` the growth was 120% (inactive).
For `COc1ccc(C/C(C)=C(/c2ccc(OCCN3CCCCC3)cc2)c2ccc(OC(=O)NCc3ccccc3)cc2)cc1`, the growth was -93.7% (active).
In the case of `Cn1cc(-c2nonc2-c2c[nH]c3ccc(Br)cc23)c2cc(Br)ccc21`, the growth is reported as 53.7% (inactive).
In the case of `Cn1c(=O)c2c(nc(NC3=NS(=O)(=O)c4ccccc43)n2CC(=O)N2CCc3ccccc32)n(C)c1=O`, the growth is reported as 101% (inactive).
In the case of `Clc1ccc(Nc2nnc(COc3ccccc3)c3ccccc23)cc1`, the growth is reported as 9.17% (active).
For `O=[N+]([O-])c1ccc(S(=O)(=O)N2CCN(C3=NS(=O)(=O)c4ccccc4N3c3ccccc3)CC2)cc1`, the growth was 102% (inactive).
`CCNC(=O)c1[nH]cc(-c2ccccc2)c1-c1cc(OC)c2c(c1OC)OCO2` was tested, and the growth was 90.3% (inactive).
For `COCCn1c(-c2csc(-c3cn(C)c4ccc(OC)cc34)n2)cc2cccnc21`, the growth was 65.2% (inactive).
For `S=C(Nc1ccc(-c2nc(N3CCOCC3)c3cccn3n2)cc1)Nc1cccnc1`, the growth was 21.5% (inactive).
For `COc1cc(CNC(=O)CCCC/C=C/C(C)C)ccc1OCc1nnc(Nc2ccc([N+](=O)[O-])cc2)o1`, the growth was 11.8% (inactive).
With `N#CC1=C(c2ccc(Cl)cc2)Nc2c(c(-c3ccc(Cl)cc3)nn2-c2ccccc2)C12C(=O)Nc1ccc(Cl)cc12` (stereo not drawn) the growth was 86.5% (inactive).
`CCOC(=O)/C=C1\S/C(=N\Nc2cc(=O)[nH]c3ccc(Cl)cc23)N(c2ccccc2)C1=O` was tested, and the growth was 102% (inactive).
In the case of `COc1cccc(NC(=O)Cn2cc(CN3CCN(c4ccnc5cc(Cl)ccc45)CC3)nn2)c1`, the growth is reported as 74% (inactive).
With `COc1cc(N2C(=O)[C@H](O)C2c2ccc(SC)cc2)cc(OC)c1OC` (stereo partly drawn) the growth was 3.02% (active).
In the case of `CSc1nnc(-c2cnn3c2NC(c2ccccc2)C3)n1-c1ccc(C(F)(F)F)cc1` (stereo not drawn), the growth is reported as 69.4% (inactive).
With `N=C(N)c1ccc(-c2ccc(-c3ccc(F)cc3)o2)o1` the growth was 28.1% (inactive).
`CC1=NN(c2nc(SCC(=O)Nc3nc4ccc(C)cc4s3)nc(-c3ccccc3)c2C#N)C(=O)C1` was tested, and the growth was 106% (inactive).
With `C/C(Nc1ccc(Cl)c(Cl)c1)=C1\CCOC1=O` the growth was 121% (inactive).
For `N#Cc1cccc(-c2c(-c3ccc4ccccc4c3)oc3ccccc3c2=O)c1`, the growth was 51% (inactive).
For `CC(C)N1CCN(Cc2ccc3c(NNC(=O)c4ccccc4)nc4cc(F)ccc4n23)CC1`, the growth was 35% (inactive).
With `O=S(=O)(NCCCNc1nccc(-c2c(-c3ccc(F)c(O)c3)nc3occn23)n1)c1ccccc1` the growth was 79.4% (inactive).
In the case of `O=C1NCCC12CCN(c1c(Cl)cncc1-c1ccc(O)cc1)CC2`, the growth is reported as 85.4% (inactive).
`Cc1cccnc1NC(=S)Nc1ncccc1C` was tested, and the growth was -65.6% (active).
For `COc1ccc2c3c([nH]c2c1)C(=O)c1nc(C)ccc1C3=O`, the growth was 76.3% (inactive).
`CC1Cc2c(Cl)ncnc2N(C)c2ccc(F)cc21` (stereo not drawn) was tested, and the growth was 89.6% (inactive).
`O=C1c2cc(Cl)ccc2S(=O)(=O)c2c(NCCCNCCO)nc3ccccc3c21` was tested, and the growth was 75.7% (inactive).
With `O=C(c1ccc(Cl)cc1)N1CCN(c2ccnc3cc(Cl)ccc23)CC1` the growth was 93.6% (inactive).
With `Cc1nnc(NC(=O)c2nc(S(=O)(=O)Cc3ccc(F)cc3)ncc2Cl)s1` the growth was 101% (inactive).
`COc1ccc2[nH]cc(-c3nc(-c4cn(C)c5c(Cl)nccc45)cs3)c2c1` was tested, and the growth was 60.1% (inactive).
`COc1ccc(/C(C)=C(/c2ccc(OCCCN(C)C)cc2)c2ccc(OC(=O)Cc3ccccc3)cc2)cc1` was tested, and the growth was 73.4% (inactive).
`CCOc1nc(-c2ccccc2)cc2c(O)c(C(=O)NN)[nH]c(=O)c12` was tested, and the growth was 113% (inactive).
In the case of `Cn1c(=O)c2[nH]c(N/N=C/c3ccccc3Br)nc2n(C)c1=O`, the growth is reported as 117% (inactive).
`Clc1ccc(Sc2cnc(-c3ccccc3)o2)cc1` was tested, and the growth was 101% (inactive).
With `O=C(Nc1nn(-c2ccc(Cl)cc2Cl)nc1-c1ccccc1)c1ccccc1` the growth was 117% (inactive).
For `Cc1ccc(/C=N/Nc2nc(Nc3ccccc3)nc(-n3nc(C)cc3C)n2)cc1`, the growth was 69.3% (inactive).
With `O=C(Nc1cc(Cl)ccc1O)c1ccc(Nc2ccnc(C(F)(F)F)c2)cc1` the growth was 64.1% (inactive).
With `CC(C)(C)c1cc(-c2nc3ccc(N4CCN(S(C)(=O)=O)CC4)cc3[nH]2)cc(C(C)(C)C)c1O` the growth was 79.5% (inactive).
